Screening data deposited in PubChem by Fisher Drug Discovery Resource Center.
Many of the other results were omitted from the sample, so hits are more common in it than they were.
mcGAS MS inh: inhibitors of Mus musculus cyclic GMP-AMP synthase, initial high-throughput assay, cell-free, RapidFire MS. recombinant mouse cGAS, cGAMP by RapidFire MS. inhibition, % at 12.5 µM. hit rate 0.18% among 130,000;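 active means inhibition of cGAS enzyme activity at or above 60%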;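 further: enzyme stimulated by 45 bp dsDNA with ATP and GTP substrates; cGAMP share of summed cGAMP plus half ATP and half GTP signals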
Target sequence (Q8C6L5 whole entry, looked up): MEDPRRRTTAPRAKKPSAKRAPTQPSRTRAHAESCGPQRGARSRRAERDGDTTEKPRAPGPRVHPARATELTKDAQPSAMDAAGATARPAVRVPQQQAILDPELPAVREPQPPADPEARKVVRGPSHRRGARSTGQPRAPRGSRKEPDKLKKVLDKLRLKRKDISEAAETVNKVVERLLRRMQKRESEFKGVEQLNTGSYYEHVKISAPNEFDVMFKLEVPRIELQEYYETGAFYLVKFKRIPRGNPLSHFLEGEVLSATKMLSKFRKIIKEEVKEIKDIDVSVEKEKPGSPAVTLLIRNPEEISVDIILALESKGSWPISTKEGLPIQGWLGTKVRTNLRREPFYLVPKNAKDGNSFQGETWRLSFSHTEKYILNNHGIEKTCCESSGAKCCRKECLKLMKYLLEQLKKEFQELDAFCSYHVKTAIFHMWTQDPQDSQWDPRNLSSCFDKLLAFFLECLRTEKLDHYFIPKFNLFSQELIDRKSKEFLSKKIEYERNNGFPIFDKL
* hit, by the source's call; ! = not active in a repeat.

SMILES	mcGAS MS inh
CC(C)c1ccc(NP(=O)(OCC(F)(F)F)OCC(F)(F)F)cc1	-11
Cc1cc(CN2CCCN(C(=O)Cc3ccc(Cl)cc3Cl)CC2)no1	0
O=c1c(O)c(-c2ccc(O)c(O)c2)oc2c(O)c(O)cc(O)c12	93*
O=[N+]([O-])c1ccc(O)c([N+](=O)[O-])c1	96*
O=C(CCN1CCCCO1)N1C[C@H]2C[C@@H](C1)c1cccc(=O)n1C2	-8
Oc1cc(Cl)ccc1Oc1ccc(Cl)cc1Cl	-18
O=C(O)c1ccccc1-c1c2cc(Br)c(=O)cc-2oc2[c]([Hg])c(O)c(Br)cc12	99*!
Oc1c(Cl)c(Cl)c(Cl)c(Cl)c1Cl	98*
O=C(CC1CCOCC1)N1[C@H]2CCNC[C@@H]1CC2	-5
CCCNC(C)c1nc2ccccc2c(=O)n1-c1cccc(Cl)c1 (stereo not drawn)	-4
O=c1c2ccccc2nc(Cc2ccccc2)n1-c1cccc(O)c1	-4
CC(C)(C)C(=O)NC1CCSC1=O (stereo not drawn)	76*
COCc1nc(N2C[C@H]3CNC[C@H]3C2)c2cnn(C)c2n1	0
O=C(O)COc1ccccc1	7
Cn1cnnc1CCC(=O)N1C[C@@H](c2ccccc2)[C@@H]2[C@H]1C1CCN2CC1	-8
O=[N+]([O-])c1ccc(NS(=O)(=O)c2ccc(F)cc2)cc1C(F)(F)F	2
Cc1cc(NC(=O)c2cccn(Cc3ccc(Cl)cc3)c2=O)c2ccccc2n1	-4
CC(Cc1ccc(Cl)cc1)NC(=O)C(C)n1cncn1 (stereo not drawn)	-14
Cc1nc2ccc(N)cc2c(=O)n1-c1ccccc1	-4
CC(CN1CCN(C)CC1)Nc1cccc(F)n1 (stereo not drawn)	-4
COc1cccc([C@@H]2CN(C(=O)c3csc(C)n3)[C@@H]3C4CCN(CC4)[C@@H]32)c1	-6
COc1ccc(CC(=O)N2CCN(Cc3cccnc3)CC2)c(OC)c1	4
N#CC(C#N)=Cc1ccc(Cl)cc1	2
NCCc1cccc(OCCCc2ccccc2)c1	7
NC(=S)Nc1ccc(F)cc1	17
SMILES	mcGAS MS inh
O=C(Cc1ccccc1)N1CCCC(N2CCc3ccccc3C2)C1 (stereo not drawn)	-12
N#Cc1ccc(NCCS(=O)(=O)N2CCOCC2)cc1Cl	4
O=C1OC2(CCN(Cc3cc(=O)[nH]c(C4CC4)n3)CC2)c2ccccc21	-4
CCOc1ccccc1OCC(=O)N1CCN(C(C)COC)CC1 (stereo not drawn)	-4
CN1CCN(C(=O)Cc2ccc(F)c(Br)c2)C(CNC(=O)OC(C)(C)C)C1 (stereo not drawn)	-21
O=c1c2ccccc2[se]n1-c1ccccc1	94*
O=C(O)COc1cc(Cl)c(Cl)cc1Cl	98*
O=[N+]([O-])c1ccc(O)c(Cl)c1	9
CC(Cc1ccccn1)N(C)Cc1cccc(C(=O)Nc2cn(C)nn2)c1 (stereo not drawn)	-12
Cc1nn(C(C)(C)C)c(C)c1C(=O)NCC1CCCCCCC1	-17
